{"source": "PubChem BioAssay (Tox21)", "note": "Values without a mark were called inactive. Active and inactive are the calls of the source. Calls come from the whole dose curve."}
{"target": "Thyrotropin-releasing hormone receptor (Homo sapiens) (UniProt P34981)", "sequence (P34981 whole entry, looked up)": "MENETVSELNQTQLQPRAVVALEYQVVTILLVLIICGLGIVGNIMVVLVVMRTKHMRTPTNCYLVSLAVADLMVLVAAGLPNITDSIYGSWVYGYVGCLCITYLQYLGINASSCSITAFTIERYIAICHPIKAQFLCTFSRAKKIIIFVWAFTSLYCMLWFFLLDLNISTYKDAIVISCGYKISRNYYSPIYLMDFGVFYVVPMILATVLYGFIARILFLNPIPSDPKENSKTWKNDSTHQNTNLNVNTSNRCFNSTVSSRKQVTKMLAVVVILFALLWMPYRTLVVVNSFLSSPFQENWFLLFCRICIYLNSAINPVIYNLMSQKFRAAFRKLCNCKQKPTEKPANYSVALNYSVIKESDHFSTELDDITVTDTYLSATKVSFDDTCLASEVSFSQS", "experiment": "qHTS assay to identify small molecule agonists of the thyrotropin-releasing hormone receptor (TRHR) signaling pathway (AID 1346891); note: % is set by controls: 0 for no effect and ±100 for the full control effect", "details": "TRHR-HEK293 calcium fluorescence, agonist mode; series mostly up to 57.6 µM; activation: at the top concentration", "outline": "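TRHR-expressing HEK293 cells were plated 18 h at 37 °C/5% CO2, loaded with calcium dye 2 h at 37 °C, then given compound in DMSO; fluorescence was read kinetically for 3 min at 1 s intervals.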"}
{"compound": "CCC(Cl)C(Cl)C(Cl)CC(Cl)C(Cl)C(C)Cl", "note": "(stereo not given)", "activation": "0.563%"}
{"compound": "CCCCCCCCCCCCCCCC(=O)OC[C@H](O)[C@H]1OC(=O)C(O)=C1O", "activation": "0.0981%"}
{"compound": "COc1cc(-c2ccc(N=C=O)c(OC)c2)ccc1N=C=O", "activation": "-0.0378% [at 26.5 µM]"}
{"compound": "CNC(=O)c1ccccc1", "activation": "0.0221%"}
{"compound": "NNC(=O)c1cccc(C(=O)NN)c1", "activation": "0.112%"}
{"compound": "CCCCCCCCCCCCCCCS(=O)(=O)Oc1ccccc1", "activation": "0.165% [at 26.5 µM]"}
{"compound": "C1CCCC1", "activation": "0.0127%"}
{"compound": "O=c1cccccc1O", "activation": "0.0485%"}
{"compound": "Nc1c(Cl)cc(Cl)cc1Cl", "activation": "0.122%"}
{"compound": "Cc1cccc(S(=O)(=O)O)c1C", "activation": "0.242%"}
{"compound": "Cc1ccc(O)c2ncccc12", "activation": "5.26% [at 26.5 µM]"}
{"compound": "CCCCCOc1ccccc1/C(=C\\SC)n1ccnc1", "activation": "-1.59% [at 26.5 µM]"}
{"compound": "CSc1cnc(C)cn1", "activation": "0.151% [at 150 µM]"}
{"compound": "CN(C)CCCOC1(Cc2ccccc2)CCCCCC1", "activation": "3.72% [at 26.5 µM]"}
{"compound": "CCOC(=O)O[C@]1(C(=O)OCCl)CC[C@H]2[C@@H]3CCC4=CC(=O)C=C[C@]4(C)[C@H]3[C@@H](O)C[C@@]21C", "activation": "-0.0292% [at 26.5 µM]"}
{"compound": "CN(C)[C@@H]1C(=O)C(C(N)=O)=C(O)[C@@]2(O)C(=O)C3=C(O)c4c(O)ccc(Cl)c4[C@@H](O)[C@H]3C[C@@H]12", "activation": "-0.0428% [at 26.5 µM]"}
{"compound": "O=CC=C(c1ccccc1)c1ccccc1", "activation": "11%"}
{"compound": "Cc1cc(O)c(Cl)c(C)c1Cl", "activation": "-0.379%"}
{"compound": "O=C(c1ccc(O)cc1O)c1ccc(O)cc1O", "Potency": "inactive"}
{"compound": "Oc1ccc2c(c1)-c1ccccc1C2", "activation": "-1.28%"}
{"compound": "O=C1CCCCCN1SSN1CCCCCC1=O", "activation": "0.238%"}
{"compound": "CC(C)=CCOc1ccc(/C=C/C(=O)c2ccc(OCC=C(C)C)cc2OCC(=O)O)cc1", "activation": "-0.477% [at 26.5 µM]"}
{"compound": "CCC(C)(C)C1CCCCC1OC(C)=O", "note": "(stereo not given)", "activation": "-0.0327%"}
{"compound": "CC(C)(C)C(=O)OCOC(=O)[C@@H]1N2C(=O)[C@@H](NC(=O)[C@H](N)c3ccccc3)[C@H]2SC1(C)C", "activation": "0.188% [at 26.5 µM]"}
{"compound": "c1ccc(CSCc2ccccc2)cc1", "activation": "0.276%"}
